Assay results reported in the supplement of paper PMC11732987, “Enantioselective OTUD7B fragment discovery through chemoproteomics screening and high-throughput optimisation” (Communications Chemistry, 2025).

Assays:
Assay in all cases: log2 ratio of Biotin-Ahx-Ub-VS probe labelling (fragment/DMSO); higher = less target engagement (more negative = stronger competition), active = hit call of the paper (q ≤ 0.05, log2 ratio ≤ -1)
Details in all cases: compound concentration: 200 uM; treatment time: 3 h
[1] = target: T1, OTUD6B (UniProt Q8N6M0)
T1 sequence (whole entry): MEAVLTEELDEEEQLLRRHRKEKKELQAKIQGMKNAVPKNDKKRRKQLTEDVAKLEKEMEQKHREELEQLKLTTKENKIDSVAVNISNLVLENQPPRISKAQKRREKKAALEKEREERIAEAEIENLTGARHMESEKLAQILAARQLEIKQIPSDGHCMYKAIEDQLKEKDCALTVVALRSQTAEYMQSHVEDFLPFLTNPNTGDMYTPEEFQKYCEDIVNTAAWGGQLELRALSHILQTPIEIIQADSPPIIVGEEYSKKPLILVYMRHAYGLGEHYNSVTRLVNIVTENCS
Summary of the method: (§1)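 HEK293T lysate (495 µg per sample, in Tris/CHAPS/IGEPAL buffer with protease inhibitors) was treated in triplicate with fragment at 200 µM or with DMSO for 3 h. It was then treated with Biotin-Ahx-Ub-VS (0.5 µM final) for 1 h. Labelled DUBs were NeutrAvidin-enriched, digested with LysC and trypsin, and run by diaPASEF LC-MS/MS. Spectronaut label-free quantities were global-median-normalised. Values are average log2 ratios fragment/DMSO by unpaired t-test, using proteins with ≥2 unique peptides.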

[2] = target: T2, OTUD7B (UniProt Q6GQQ9)
T2 sequence (whole entry): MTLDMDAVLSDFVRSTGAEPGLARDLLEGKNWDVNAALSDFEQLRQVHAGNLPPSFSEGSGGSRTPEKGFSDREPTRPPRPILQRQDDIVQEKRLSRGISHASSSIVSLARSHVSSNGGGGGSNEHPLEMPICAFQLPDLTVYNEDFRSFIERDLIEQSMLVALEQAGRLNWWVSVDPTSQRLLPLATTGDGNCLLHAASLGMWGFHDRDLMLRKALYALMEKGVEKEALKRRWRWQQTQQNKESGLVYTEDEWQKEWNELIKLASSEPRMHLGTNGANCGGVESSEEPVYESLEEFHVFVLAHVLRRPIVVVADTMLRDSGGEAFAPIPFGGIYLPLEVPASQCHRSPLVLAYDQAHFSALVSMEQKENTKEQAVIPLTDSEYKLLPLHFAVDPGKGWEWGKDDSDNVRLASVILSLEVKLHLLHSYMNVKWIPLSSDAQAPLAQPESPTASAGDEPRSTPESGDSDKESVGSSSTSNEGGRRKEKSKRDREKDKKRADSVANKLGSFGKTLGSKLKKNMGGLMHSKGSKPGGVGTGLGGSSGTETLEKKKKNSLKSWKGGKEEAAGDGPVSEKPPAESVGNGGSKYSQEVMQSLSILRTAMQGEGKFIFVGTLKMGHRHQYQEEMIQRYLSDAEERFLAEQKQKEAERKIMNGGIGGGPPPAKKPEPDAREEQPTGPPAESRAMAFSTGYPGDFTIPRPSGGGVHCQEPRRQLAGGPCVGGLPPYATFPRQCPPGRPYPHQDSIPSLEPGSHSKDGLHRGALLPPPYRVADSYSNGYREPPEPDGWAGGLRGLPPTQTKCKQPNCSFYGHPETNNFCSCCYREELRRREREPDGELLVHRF
Summary of the method: as §1

[3] = target: PRPF8 (UniProt Q6P2Q9)
Summary of the method: as §1

[4] = target: T3, PSMD7 (UniProt P51665)
T3 sequence (whole entry): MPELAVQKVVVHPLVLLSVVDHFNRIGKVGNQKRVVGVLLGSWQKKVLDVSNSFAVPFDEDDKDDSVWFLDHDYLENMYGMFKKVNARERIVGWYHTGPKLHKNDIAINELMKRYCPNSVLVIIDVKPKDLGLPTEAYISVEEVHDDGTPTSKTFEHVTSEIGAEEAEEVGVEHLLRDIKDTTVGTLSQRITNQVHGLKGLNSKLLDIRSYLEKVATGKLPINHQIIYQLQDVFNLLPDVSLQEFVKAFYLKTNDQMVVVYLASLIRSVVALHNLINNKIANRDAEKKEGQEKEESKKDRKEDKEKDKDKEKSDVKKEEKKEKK
Summary of the method: as §1

[5] = target: UCHL1 (UniProt P09936)
Summary of the method: as §1

[6] = target: T4, UCHL3 (UniProt P15374)
T4 sequence (whole entry): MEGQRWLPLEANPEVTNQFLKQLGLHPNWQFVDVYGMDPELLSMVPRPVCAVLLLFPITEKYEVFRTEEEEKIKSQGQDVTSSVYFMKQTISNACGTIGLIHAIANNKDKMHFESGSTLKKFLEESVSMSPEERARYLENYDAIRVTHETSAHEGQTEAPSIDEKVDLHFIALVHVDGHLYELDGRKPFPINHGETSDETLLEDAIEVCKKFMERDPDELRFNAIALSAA
Summary of the method: as §1

[7] = target: T5, UCHL5 (UniProt Q9Y5K5)
T5 sequence (whole entry): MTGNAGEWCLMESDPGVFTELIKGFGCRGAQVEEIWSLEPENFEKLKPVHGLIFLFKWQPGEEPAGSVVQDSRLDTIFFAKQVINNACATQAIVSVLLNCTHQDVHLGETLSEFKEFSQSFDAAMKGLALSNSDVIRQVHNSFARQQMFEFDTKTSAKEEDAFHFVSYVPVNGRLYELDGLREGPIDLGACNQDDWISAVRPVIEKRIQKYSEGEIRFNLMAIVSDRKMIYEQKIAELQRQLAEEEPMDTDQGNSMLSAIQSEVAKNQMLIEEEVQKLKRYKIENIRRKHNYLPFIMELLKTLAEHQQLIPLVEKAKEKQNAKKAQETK
Summary of the method: as §1

[8] = target: USP10 (UniProt Q14694)
Summary of the method: as §1

[9] = target: T6, USP15 (UniProt Q9Y4E8)
T6 sequence (whole entry): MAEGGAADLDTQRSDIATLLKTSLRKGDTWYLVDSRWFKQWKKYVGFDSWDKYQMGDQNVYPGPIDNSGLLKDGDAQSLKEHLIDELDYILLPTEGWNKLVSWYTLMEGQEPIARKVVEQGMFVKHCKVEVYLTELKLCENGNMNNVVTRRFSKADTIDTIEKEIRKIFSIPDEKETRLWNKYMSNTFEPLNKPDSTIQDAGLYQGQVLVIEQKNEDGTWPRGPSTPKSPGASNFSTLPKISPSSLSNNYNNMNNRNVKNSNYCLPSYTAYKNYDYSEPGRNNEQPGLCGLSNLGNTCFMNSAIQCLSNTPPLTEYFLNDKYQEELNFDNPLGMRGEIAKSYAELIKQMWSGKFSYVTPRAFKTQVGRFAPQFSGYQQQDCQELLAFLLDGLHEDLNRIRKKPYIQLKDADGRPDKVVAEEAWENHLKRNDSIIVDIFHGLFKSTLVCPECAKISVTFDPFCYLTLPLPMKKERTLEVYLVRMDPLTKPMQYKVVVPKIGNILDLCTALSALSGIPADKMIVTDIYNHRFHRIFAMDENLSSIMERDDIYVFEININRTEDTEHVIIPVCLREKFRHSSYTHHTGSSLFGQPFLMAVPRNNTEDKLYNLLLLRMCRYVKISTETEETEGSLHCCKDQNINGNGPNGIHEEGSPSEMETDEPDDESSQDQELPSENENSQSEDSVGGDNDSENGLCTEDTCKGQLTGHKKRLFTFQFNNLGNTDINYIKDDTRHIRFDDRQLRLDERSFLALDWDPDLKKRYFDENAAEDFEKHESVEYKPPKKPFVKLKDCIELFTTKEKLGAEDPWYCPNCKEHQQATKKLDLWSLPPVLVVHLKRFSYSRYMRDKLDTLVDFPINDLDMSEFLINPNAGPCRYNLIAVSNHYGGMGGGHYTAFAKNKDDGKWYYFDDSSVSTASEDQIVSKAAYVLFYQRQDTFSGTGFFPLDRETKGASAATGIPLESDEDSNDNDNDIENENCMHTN
Summary of the method: as §1

[10] = target: USP16 (UniProt Q9Y5T5)
Summary of the method: as §1

Measured: log2 ratio of Biotin-Ahx-Ub-VS probe labelling

Sequence of USP10 (Q14694 whole entry): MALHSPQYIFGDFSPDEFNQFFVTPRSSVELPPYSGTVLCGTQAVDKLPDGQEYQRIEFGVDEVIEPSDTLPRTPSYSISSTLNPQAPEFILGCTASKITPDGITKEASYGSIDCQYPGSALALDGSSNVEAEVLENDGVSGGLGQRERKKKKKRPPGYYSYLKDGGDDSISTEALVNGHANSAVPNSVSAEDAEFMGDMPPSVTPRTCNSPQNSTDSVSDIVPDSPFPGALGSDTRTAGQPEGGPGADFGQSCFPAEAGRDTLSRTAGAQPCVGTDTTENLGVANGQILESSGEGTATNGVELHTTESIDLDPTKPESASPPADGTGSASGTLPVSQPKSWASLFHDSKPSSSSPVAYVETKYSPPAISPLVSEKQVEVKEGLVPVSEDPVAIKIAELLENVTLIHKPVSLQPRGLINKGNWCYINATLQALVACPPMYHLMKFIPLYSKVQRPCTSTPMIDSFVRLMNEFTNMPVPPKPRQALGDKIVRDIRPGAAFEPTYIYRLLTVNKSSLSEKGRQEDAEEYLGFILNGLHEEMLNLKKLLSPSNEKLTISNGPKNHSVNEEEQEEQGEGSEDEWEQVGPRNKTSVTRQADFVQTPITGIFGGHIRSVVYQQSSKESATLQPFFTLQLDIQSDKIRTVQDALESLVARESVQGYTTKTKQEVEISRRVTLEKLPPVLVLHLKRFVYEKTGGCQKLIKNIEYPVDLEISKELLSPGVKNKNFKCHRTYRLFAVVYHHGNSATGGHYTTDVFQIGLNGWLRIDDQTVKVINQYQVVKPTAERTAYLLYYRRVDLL
Sequence of UCHL1 (P09936 whole entry, looked up): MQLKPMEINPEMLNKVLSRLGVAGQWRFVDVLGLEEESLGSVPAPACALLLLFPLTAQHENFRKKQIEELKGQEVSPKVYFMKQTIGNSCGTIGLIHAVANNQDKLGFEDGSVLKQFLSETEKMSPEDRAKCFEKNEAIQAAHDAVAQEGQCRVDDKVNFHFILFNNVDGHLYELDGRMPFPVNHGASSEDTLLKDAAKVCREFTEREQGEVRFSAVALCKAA
Sequence of USP16 (Q9Y5T5 whole entry, looked up): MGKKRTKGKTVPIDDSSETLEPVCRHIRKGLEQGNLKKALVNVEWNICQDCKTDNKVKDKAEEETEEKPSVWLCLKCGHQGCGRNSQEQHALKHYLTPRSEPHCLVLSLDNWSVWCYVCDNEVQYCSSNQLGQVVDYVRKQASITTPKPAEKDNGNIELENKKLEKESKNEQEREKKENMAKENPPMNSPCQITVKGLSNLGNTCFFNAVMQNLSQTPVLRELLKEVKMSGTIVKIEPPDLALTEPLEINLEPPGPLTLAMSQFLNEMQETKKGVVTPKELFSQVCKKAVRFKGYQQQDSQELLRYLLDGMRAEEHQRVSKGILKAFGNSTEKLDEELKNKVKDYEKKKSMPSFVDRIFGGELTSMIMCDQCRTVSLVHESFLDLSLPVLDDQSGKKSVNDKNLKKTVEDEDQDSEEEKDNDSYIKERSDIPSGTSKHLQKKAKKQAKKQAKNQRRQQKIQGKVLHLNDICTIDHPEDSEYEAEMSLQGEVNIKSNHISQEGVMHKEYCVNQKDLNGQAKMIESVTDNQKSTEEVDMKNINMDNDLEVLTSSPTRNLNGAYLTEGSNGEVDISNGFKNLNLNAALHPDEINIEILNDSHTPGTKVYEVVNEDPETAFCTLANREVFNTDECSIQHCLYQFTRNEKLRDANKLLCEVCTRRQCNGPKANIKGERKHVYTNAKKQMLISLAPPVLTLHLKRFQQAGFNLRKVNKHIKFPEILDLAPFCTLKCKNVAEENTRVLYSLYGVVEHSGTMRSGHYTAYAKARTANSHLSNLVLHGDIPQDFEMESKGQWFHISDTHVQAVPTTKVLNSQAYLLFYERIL

O=C(CCl)N1CCC(c2noc3cc(F)ccc23)CC1
inactive: [1] -0.0328 | [2] -0.608 | [3] -0.0836 | [4] -0.139 | [5] -0.799 | [6] 0.208 | [7] -0.186 | [8] -0.264 | [9] -0.468 | [10] -0.65
